Experimental findings from PubChem BioAssay (NCATS) are described below.

Assay [1] in a line: Cell Viability - Hek293 (AID 427;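 active = compounds whose dose-response curve shows a full or clear partial loss of cell viability, called from curve shape rather than a numeric limit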;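 note: potency is the fitted concentration of half-maximal effect; cells exposed to compound for 40 hours at 37 °C before reading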). As to conditions: qHTS. In outline: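 HEK293 cells in complete medium were exposed to compound for 40 hr at 37 °C, then cellular ATP was read by CellTiter-Glo luminescence. Data were normalized to DMSO (basal) and 100 uM tamoxifen (100% inhibition), and AC50 came from Hill fits.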
Assay [2] is described as follows: Cell Viability - NIH 3T3 (AID 541).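 Note: plate controls were DMSO alone for no effect and tamoxifen positive control for full effect; nearly all actives have a fitted effect of over 25% in size.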 As to conditions: NIH 3T3 cell viability, qHTS; activity change, negative = cytotoxicity: at 92.2 µM (top of the series). In outline:
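Cells seeded at 1000/well, rested 5 hr at 37 °C, then dosed and incubated 40 hr at 37 °C. CellTiter-Glo added, 20 min room temperature, luminescence read. AC50 by Hill fit.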
For orientation: qHTS replaces the single test concentration by a dilution series.

Assay [3] can be described thus: Cellular Toxicity (caspase-3) HepG2 (AID 654).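 Note: cells exposed to compound for 16 hours before reading; 0% = DMSO alone and 100% = caspase signal from 100 µM tamoxifen.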 As to conditions: HepG2 caspase-3 activation, luminescence, 0% = DMSO only, 100% = tamoxifen; series mostly up to 92.2 µM. Put shortly:
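Caspase 3/7 activation in HepG2 is measured as rising luminescence after a 16 hr treatment at 37 °C. Values are scaled between DMSO basal and 100 uM tamoxifen, and AC50 is fitted with the Hill equation.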

Assay [4] is described as follows: Cellular Toxicity (caspase-3) Hek293 (AID 664).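 Note: cells exposed to compound for 16 h at 37 °C before readout.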 As to conditions: HEK293 caspase-3 activation, DMSO = 0%, 100 µM tamoxifen = 100%; series mostly up to 92.2 µM. In outline:
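qHTS, HEK293 (human embryonic kidney), 16 h cpd exposure in complete medium. Caspase-3/7 activation = luminescence increase; normalized to DMSO/100 uM tamoxifen; Hill-fit AC50.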

A short description of assay [5]: Cellular Toxicity (caspase-3) NIH 3T3 (AID 666).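 Note: caspase signal read after 16 h compound exposure; 0% = DMSO basal and 100% = 100 µM tamoxifen stimulation.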 The conditions noted are these: NIH 3T3 caspase-3 activation, apoptosis/toxicity, 0% DMSO, 100% is 100 µM tamoxifen; series mostly up to 92.2 µM. In outline: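 Cells were plated at 1000 per well and incubated 5 hr at 37°C, then compound was added for 16 hr. Caspase-Glo 3/7 reagent followed for 20 min at room temperature before luminescence was read.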

Assay [6] can be described thus: MultiTox-Fluor Cytotoxicity Assay - LYMP1-003 - Live Cells (AID 962).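 Note: 0% = DMSO only and full loss = 92 µM tetraoctylammonium bromide; cytotoxic hits lower the live-cell protease signal.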 The conditions noted are these: LYMP1-003 lymphoblastoid cells, MultiTox-Fluor live-cell protease fluorescence; series mostly up to 92.2 µM. In outline:
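Acute cytotoxicity is scored as a drop in live-cell protease activity in human lymphoblastoid LYMP1-003 cells after 16 hr compound exposure at 37 C. AC50 values come from Hill-equation modelling of concentration-response data.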

Assay [7] in a line: Cell Viability - LYMP2-005 (AID 967).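 Note: plate controls were DMSO only for no effect and 92 µM tetraoctylammonium bromide control for full effect.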 As to conditions: LYMP2-005 lymphoblastoid cell viability; series mostly up to 92.2 µM. Put shortly: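 CellTiter-Glo luminescence (cellular ATP) read-out; LYMP2-005 lymphoblastoid cells, 2500/well, 5 h pre-incubation, then 24 h compound exposure at 37 C in complete medium. Tetraoctylammonium bromide positive control; AC50 by standard Hill fit.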

Assay [8] can be described thus: Cell Viability - LYMP2-009 (AID 968).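 Note: 0% = DMSO alone and the full-kill end = tetraoctylammonium bromide at 92 µM; nearly all actives have a fitted effect of over 55% in size.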 The conditions noted are these: LYMP2-009 lymphoblastoid cell viability; series mostly up to 92.2 µM.
Assay [9] in a line: Cell Viability - LYMP2-017 (AID 972).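 Note: cells exposed to compound for 24 hours at 37 °C; % is set by controls: 0 for no effect and ±100 for the full control effect; nearly all actives have a fitted effect of over 55% in size.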 As to conditions: LYMP2-017 lymphoblastoid cell viability; series mostly up to 92.2 µM. In outline:
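Cytotoxicity is scored as a concentration-dependent drop in cellular ATP in a human lymphoblastoid line after 24 hr treatment at 37 C. Values are AC50s from Hill-equation modelling.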

Assay [10] is described as follows: Cell Viability - LYMP2-019 (AID 973).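 Note: 0% = DMSO alone and full effect = 92 µM tetraoctylammonium bromide; nearly all actives have a fitted effect of over 55% in size.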 As to conditions: LYMP2-019 lymphoblastoid cell line viability; series mostly up to 92.2 µM. Put shortly:
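Cytotoxicity is scored as a concentration-dependent drop in cellular ATP after cells (2500/well) receive compound for 24 hr at 37 C. Tetraoctylammonium bromide serves as positive control.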

Assay [11] can be described thus: Cell Viability - LYMP2-021 (AID 974).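 Note: compound exposure lasts 24 hours at 37 °C; % is set by controls: 0 for no effect and ±100 for the full control effect; nearly all actives have a fitted effect of over 55% in size.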 The conditions noted are these: LYMP2-021 lymphoblastoid cells viability; series mostly up to 92.2 µM. Put shortly:
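Loss of cellular ATP, measured with a luciferase-based CellTiter-Glo readout, serves as the toxicity signal in human lymphoblastoid cells treated for 24 hours at 37 C. Potency is reported as AC50 from a standard Hill model.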

Assay [12] is described as follows: Cell Viability - LYMP2-016 (AID 984). As to conditions: LYMP2-016 lymphoblastoid cell viability, qHTS; series mostly up to 92.2 µM. Put shortly:
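Human lymphoblastoid cells (LYMP2-016), 2500/well in complete medium, preincubated 5 hr at 37 C, then compound-treated 24 hr at 37 C. Intracellular ATP read by CellTiter-Glo luminescence after 30 min at room temperature; AC50 from Hill-equation concentration-response fits.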

Assay [13] in a line: Cell Viability - LYMP2-022 (AID 987). The conditions noted are these: LYMP2-022 lymphoblastoid cell viability; series mostly up to 92.2 µM. In outline: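 Cells were seeded at 2500 per well, rested 5 hr at 37 C, and treated with titrated compounds for 24 hr at 37 C. Cellular ATP was then quantified by luciferase luminescence, and AC50 values were derived from Hill-modelled concentration-response curves.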

Assay [14] is described as follows: Cell Viability - LYMP2-026 (AID 989). Note: % is set by controls: 0 for no effect and ±100 for the full control effect; nearly all actives have a fitted effect of over 50% in size. As to conditions: LYMP2-026 lymphoblastoid cell viability, qHTS; series mostly up to 92.2 µM. Put shortly:
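Cells are seeded at 2500 per well and held 5 hr at 37 C. Compounds are added in concentration series for 24 hr, then CellTiter-Glo reagent is applied and luminescence read.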

Assay [15] in a line: qHTS assay for small molecule agonists of retinoid X receptor alpha signaling (AID 588544). The conditions noted are these: HEK293T RXRa-UAS-bla, beta-lactamase reporter, 18 h; 530 nm emission.
A short description of assay [16]: qHTS assay for small molecule antagonists of retinoid X receptor alpha signaling (AID 588546).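 Note: cells stimulated with 9-cis-retinoic acid as agonist; % is set by controls: 0 for no effect and ±100 for the full control effect.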 The conditions noted are these: HEK293T RXRa-UAS-bla, beta-lactamase ratio, antagonist mode; measured here: W530 green channel, cytotoxicity proxy. In outline: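 Beta-lactamase reporter inhibition, read as CCF4 fluorescence ratio (ex 405, em 460/530 nm) after 2 h at RT. HEK293T UAS-bla cells, 2500/well, were stimulated with 9-cis-RA at 500 or 100 nM final alongside test compound for 18 h at 37 C.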

Assay [17] has as its target Voltage-gated inwardly rectifying potassium channel KCNH2 (Homo sapiens) (UniProt Q12809). Put plainly: qHTS Assay for Small Molecule Inhibitors of the Human hERG Channel Activity (AID 588834).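 Note: top concentration of the series differs between compounds; % is set by controls: 0 for no effect and ±100 for the full control effect; lower thallium flux fluorescence means stronger hERG block; nearly all actives have a fitted effect of over 50% in size.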 As to conditions: U2OS BacMam hERG, FluxOR thallium flux fluorescence; series mostly up to 92.2 µM. Put shortly: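 In hERG-transduced U2OS cells, dye-loaded for 1 hr at room temperature in dark, test compounds incubated 10 min at 37 °C before thallium stimulation. AC50 values derived by Hill modelling of concentration-response.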

A short description of assay [18]: qHTS assay for small molecule disruptors of the mitochondrial membrane potential - 5 hr assay (AID 651755; calls by dose curve; note: % is set by controls: 0 for no effect and ±100 for the full control effect; nearly all actives have a fitted effect of over 40% in size). As to conditions: JC-1-type ratio dye; series mostly up to 92.2 µM. In outline: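 Seed HepG2 overnight, add compound, incubate 5 hr at 37C and 5% CO2, stain 30 min with Mito-MPS, then measure monomer (490/535 nm) and aggregate (540/590 nm) fluorescence.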

Assay [19] concerns the target Peroxisome proliferator-activated receptor alpha (Homo sapiens) (UniProt Q07869). Nature of the assay: qHTS assay for small molecule agonists of the peroxisome proliferator-activated receptor alpha (PPARalpha) signaling pathway (AID 651778). Note: % of control where 0% means no effect. As to conditions: PathHunter PPARalpha complementation, chemiluminescence, 6 h; stronger effect = higher value. In outline: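 Cells plated at 2,000/well and held overnight at 37 C, 5% CO2, then compound added by pin tool for 6 hr; after PathHunter detection reagent and 60 min at room temperature, chemiluminescence from enzyme complementation was read.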

Assay [20] is described as follows: qHTS assay for small molecule agonists of the antioxidant response element (ARE) signaling pathway measured by Nrf2-dependant transcriptional activity (AID 720636; active = well fitted curve in the direction sought with a large enough effect in the repeat runs; an effect the other way counts as inactive or inconclusive;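 note: HepG2 cells with an ARE-driven luciferase reporter; % of control where 0% means no effect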). As to conditions: ARE-luc HepG2, Nrf2 luciferase reporter, 16 h; series mostly up to 92.4 µM. In outline:
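We exposed ARE-luc HepG2 cells, seeded in assay medium with 1% dialyzed FBS and allowed 6 hr to adhere, to test compounds overnight (16 hr, 37 C) before measuring luciferase with ONE-Glo.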

Molecules are shown by their SMILES. Where “and” joins values, the source holds several entries; their conditions need not be identical. Identical values can stand only once. Inconclusive results are not listed. Calls of active or inactive are those of the source. Unless noted, calls come from the whole dose curve; as a rule, active = well fitted curve in the direction sought with a large enough effect; inconclusive = small, poorly fitted or top-dose-only effect, or another doubt; inactive = no such curve, though single readings can be large; an effect the other way counts as inactive or inconclusive. Bounds are passed on as bounds.

Sequence of Peroxisome proliferator-activated receptor alpha (Homo sapiens) (Q07869 whole entry, looked up): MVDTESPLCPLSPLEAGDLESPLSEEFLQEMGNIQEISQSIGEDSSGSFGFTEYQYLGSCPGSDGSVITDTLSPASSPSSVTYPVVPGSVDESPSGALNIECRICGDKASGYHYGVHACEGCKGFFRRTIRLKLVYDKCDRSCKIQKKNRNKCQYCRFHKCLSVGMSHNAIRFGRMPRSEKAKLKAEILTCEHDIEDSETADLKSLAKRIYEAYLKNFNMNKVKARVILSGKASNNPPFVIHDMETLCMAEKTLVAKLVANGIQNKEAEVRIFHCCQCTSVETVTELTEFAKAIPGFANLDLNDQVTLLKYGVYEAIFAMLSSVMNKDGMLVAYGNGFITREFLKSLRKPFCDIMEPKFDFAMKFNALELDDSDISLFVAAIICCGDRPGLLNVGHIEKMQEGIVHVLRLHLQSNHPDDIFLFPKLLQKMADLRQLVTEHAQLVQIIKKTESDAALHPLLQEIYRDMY
Sequence of Voltage-gated inwardly rectifying potassium channel KCNH2 (Homo sapiens) (Q12809 whole entry, looked up): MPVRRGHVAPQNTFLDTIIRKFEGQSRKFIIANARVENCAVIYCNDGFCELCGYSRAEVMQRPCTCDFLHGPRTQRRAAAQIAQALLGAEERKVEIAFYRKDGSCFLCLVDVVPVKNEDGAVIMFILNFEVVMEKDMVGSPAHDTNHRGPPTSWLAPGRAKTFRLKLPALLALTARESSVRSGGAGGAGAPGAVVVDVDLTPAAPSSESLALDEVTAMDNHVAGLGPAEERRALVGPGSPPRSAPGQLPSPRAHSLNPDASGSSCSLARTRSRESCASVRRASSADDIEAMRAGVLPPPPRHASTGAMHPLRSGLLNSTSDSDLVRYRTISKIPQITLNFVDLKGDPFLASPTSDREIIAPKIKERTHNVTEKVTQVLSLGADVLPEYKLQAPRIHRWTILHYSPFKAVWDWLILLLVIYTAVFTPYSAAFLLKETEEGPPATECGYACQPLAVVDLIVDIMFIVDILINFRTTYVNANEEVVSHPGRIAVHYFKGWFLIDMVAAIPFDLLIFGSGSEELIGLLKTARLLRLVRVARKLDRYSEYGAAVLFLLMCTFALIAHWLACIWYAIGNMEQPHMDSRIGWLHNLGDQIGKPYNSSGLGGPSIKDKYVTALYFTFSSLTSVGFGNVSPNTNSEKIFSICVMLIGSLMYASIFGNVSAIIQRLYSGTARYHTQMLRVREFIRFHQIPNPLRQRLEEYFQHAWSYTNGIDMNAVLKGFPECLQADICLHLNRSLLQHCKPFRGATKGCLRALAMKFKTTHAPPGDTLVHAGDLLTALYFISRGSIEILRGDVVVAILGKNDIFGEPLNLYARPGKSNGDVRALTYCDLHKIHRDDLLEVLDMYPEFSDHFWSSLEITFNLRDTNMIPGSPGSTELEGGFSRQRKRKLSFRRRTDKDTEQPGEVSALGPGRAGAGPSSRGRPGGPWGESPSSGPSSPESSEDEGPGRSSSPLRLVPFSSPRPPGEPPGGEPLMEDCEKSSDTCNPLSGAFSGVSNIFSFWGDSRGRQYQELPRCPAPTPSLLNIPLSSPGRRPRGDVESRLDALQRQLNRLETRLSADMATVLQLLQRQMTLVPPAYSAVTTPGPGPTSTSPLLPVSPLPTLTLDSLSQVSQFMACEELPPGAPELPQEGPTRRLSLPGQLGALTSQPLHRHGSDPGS

For `C=C(Cl)Cl`, the Potency in assay [1] was > 92 µM (inactive). Also, the activity change, negative = cytotoxicity in [2] is 0.633% (inactive). Also, the outcome in [3], in [4], in assay [5] and in assay [20] was inactive. Also, the Potency entry in assay [6], in assay [7], in [8], in [9], in [10] and in [11] was “inactive” throughout. For the same compound, the Potency result in [12], in [13], in assay [14], in assay [17] and in assay [18] was “inactive” throughout. For the same compound, the max response is -17.1% in assay [15], -3.44% in assay [16] and -2.47% (inactive) in assay [19].

Regarding `COc1ccc(C=O)cc1OC`, the Potency in assay [1] is > 92 µM (inactive). In addition, in assay [2], the activity change, negative = cytotoxicity was -14% (inactive). Besides, the call in assay [3], in [4], in assay [5] and in assay [20] was inactive. Moreover, the Potency result in assay [6], in assay [7], in assay [8], in assay [9], in assay [10] and in assay [11] was “inactive” in each case. The Potency entry in assay [12], in assay [13], in assay [14], in assay [17] and in assay [18] was “inactive” throughout. For the same compound, the max response in assay [15] was 17.8% and -5.1%; in assay [16], -5.56% and -4.77%; in [19] it was 0.927% (inactive) and -2.24% (inactive).

For `Cc1cccc(C#N)c1`, the Potency in assay [1] is > 92 µM (inactive). The activity change, negative = cytotoxicity in assay [2] was -15.8% (inactive). Besides, the outcome in [3], in assay [4], in assay [5] and in assay [20] was inactive. Also, the Potency entry in assay [6], in assay [7], in assay [8], in assay [9], in assay [10] and in [11] was “inactive” each time. The Potency entry in assay [12], in [13], in assay [14], in [17] and in assay [18] was “inactive” each time. The max response in [15] is -7.67%; in [16], 3.52%; in [19], -0.3% (inactive).

Take `CCOP(=S)(OCC)SCSC(C)(C)C`: the Potency in assay [1] is > 92 µM (inactive). For the same compound, the activity change, negative = cytotoxicity in assay [2] was 1.25% (inactive). The result in assay [3], in assay [4], in [5] and in assay [20] was inactive. In addition, the Potency entry in assay [6], in assay [7], in assay [8], in assay [9], in [10] and in assay [11] was “inactive” each time. In addition, the Potency entry in [12], in assay [13], in assay [14] and in assay [18] was “inactive” in each case. The max response in [15] was 19.7% and -0.121%; in [16] it was -10.4% and -6.52%; in [19] it was -1.59% (inactive) and -3.9% (inactive).

Consider `O=NN(c1ccccc1)c1ccccc1`, for which, in [1], the Potency was > 92 µM (inactive). Further, the activity change, negative = cytotoxicity in [2] is -6.8% (inactive). The outcome in [3], in [4], in assay [5] and in assay [20] was inactive. Further, the Potency result in assay [6], in [7], in assay [8], in assay [9], in [10] and in [11] was “inactive” in each case. The Potency entry in assay [12], in [13], in [14], in assay [17] and in assay [18] was “inactive” in each case. Besides, the max response is -13.1% and -6.23% in assay [15]; -5.84% and -1.3% in assay [16]; 3.69% (inactive) and -0.619% (inactive) in assay [19].

In the case of `NC(=S)Nc1ccccc1`, the Potency in assay [1] is > 92 µM (inactive). In assay [2], the activity change, negative = cytotoxicity is -8.44% (inactive) and 0.7% (inactive). In addition, the outcome in assay [3], in [4], in assay [5] and in assay [20] was inactive. Further, the Potency result in assay [6], in [7], in [8], in [9], in [10] and in assay [11] was “inactive” each time. For the same compound, the Potency result in [12], in assay [13], in [14], in assay [17] and in assay [18] was “inactive” each time. Also, the max response in assay [15] is -11.1% and -12.4% and -6.79%; in assay [16] it was -15.9% and -3.13% and -6.62%; in [19] it was -6.31% (inactive) and -5.47% (inactive) and -0.622% (inactive).
